The panel holds about 79,000 compounds, 15% with a hit somewhere; the sample as a whole holds those more often. Unmarked numbers belong to inactive results. Calls of active or inactive are those of the source. No stated cut-off is given here; in the data, active means growth inhibition above about 70%; inactive means the rest.
Experiments:
[1] = NCI Yeast Anticancer Drug Screen. Data for the rad50 strain (AID 155);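 further: 0% = growth of vehicle-only cultures of the same strain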; details: S. cerevisiae rad50 strain growth inhibition, stronger effect = higher value
In short: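 Compounds were tested on a yeast strain with an engineered DNA damage repair alteration; the reported value is growth inhibition normalised to vehicle treatment.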

[2] = NCI Yeast Anticancer Drug Screen. Data for the mec2-1 strain (AID 157); details: S. cerevisiae mec2-1 strain, stronger effect = higher value
In short: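 Vehicle-treated cultures served as reference for growth inhibition of compound-exposed mec2-1 yeast.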

[3] = NCI Yeast Anticancer Drug Screen. Data for the sgs1 mgt1 strain (AID 161);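 further: 0% = growth of cultures given vehicle only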; details: S. cerevisiae sgs1 mgt1 strain, stronger effect = higher value
In short: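 Genetically altered yeast, compound exposure, growth inhibition relative to vehicle.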

[4] = NCI Yeast Anticancer Drug Screen. Data for the cln2 rad14 strain (AID 165);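 further: 0% = growth equal to vehicle treated cultures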; details: S. cerevisiae cln2 rad14 strain, stronger effect = higher value
In short: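 Each compound was tested on cln2 rad14 yeast. Inhibition of growth was calculated against vehicle-exposed controls.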

[5] = NCI Yeast Anticancer Drug Screen. Data for the bub3 strain (AID 167); details: S. cerevisiae bub3 mutant strain, stronger effect = higher value
In short: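 Growth of a checkpoint-deficient yeast mutant is measured after compound exposure. Values represent inhibition relative to vehicle.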

[6] = NCI Yeast Anticancer Drug Screen. Data for the mlh1 rad18 strain (AID 175); details: S. cerevisiae mlh1 rad18 strain growth inhibition, stronger effect = higher value
In short: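 Vehicle-treated cultures served as the reference for growth inhibition in a yeast strain carrying DNA damage repair alterations exposed to each compound.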

[7] = at 5.0 µM (retest, dose inferred, filed as 0.5)
[8] = at 50.0 µM (retest, dose inferred, filed as 5.0)

| SMILES | growth inhibition [1, 7] | growth inhibition [1, 8] | growth inhibition ([1]; at 50.0 µM) | growth inhibition [2, 7] | growth inhibition [2, 8] | growth inhibition ([2]; at 50.0 µM) | growth inhibition [3, 7] | growth inhibition [3, 8] | growth inhibition ([3]; at 50.0 µM) | growth inhibition [4, 7] | growth inhibition [4, 8] | growth inhibition ([4]; at 50.0 µM) | growth inhibition [5, 7] | growth inhibition [5, 8] | growth inhibition ([5]; at 50.0 µM) | growth inhibition [6, 7] | growth inhibition [6, 8] | growth inhibition ([6]; at 50.0 µM) |
| --- | --- | --- | --- | --- | --- | --- | --- | --- | --- | --- | --- | --- | --- | --- | --- | --- | --- | --- |
| C[n+]1c(-c2ccc(/C=N/NC(=O)C(=O)N/N=C/c3ccc(-c4cn5ccccc5[n+]4C)cc3)cc2)cn2ccccc21 | 59% | 95% (active) | 89.8% (active) | 63% | 97% (active) | 92.1% (active) | 69% | 98% (active) | 88.6% (active) | 28% | 91% (active) | 84.7% (active) | 64% | 98% (active) | 91% (active) | 70% (active) | 98% (active) | 89.5% (active) |
| Cc1nc(N)sc1N=Nc1cccc(Cl)c1Cl | -5% | 39% | 71.5% (active) | -8% | 56% | 50.4% | 3% | 70% (active) | 66.2% | 0% | 4% | 53.8% | -2% | 23% | 75.8% (active) | 21% | 79% (active) | 84.2% (active) |
| CC(=O)c1csc2c1C(=O)c1scc(C(C)=O)c1C2=O | 26% | 48% | 48.5% | 27% | 49% | 30.9% | 24% | 43% | 90.3% (active) | 14% | 36% | 88.6% (active) | 37% | 47% | 90.3% (active) | 32% | 49% | 87% (active) |
| CC(C)(C)CC(C)(C)c1ccc(O)c(O)c1 | 96% (active) | 99% (active) | 93.3% (active) | 100% (active) | 99% (active) | 94.2% (active) | 98% (active) | 99% (active) | 94.5% (active) | 55% | 99% (active) | 92.3% (active) | 86% (active) | 98% (active) | 93.3% (active) | 100% (active) | 99% (active) | 93.2% (active) |
| CN(C)CCC(/C=C/c1ccccc1)=N\Nc1ccc(Cl)cc1Cl | 66% | 87% (active) | 99.5% (active) | 32% | 94% (active) | 99.5% (active) | 47% | 91% (active) | 99.4% (active) | 66% | 88% (active) | 98.7% (active) | 80% (active) | 90% (active) | 98.8% (active) | 78% (active) | 91% (active) | 99.5% (active) |
| C(C#Cc1ccccc1)#CCc1ccccc1 | 2% | 17% | 19% | 7% | 16% | 28.9% | 1% | 39% | 54.6% | 1% | 7% | 6.5% | 1% | 13% | 47.2% | -1% | 21% | 74.1% (active) |
| C[C@@]12C(=O)OC(=O)[C@]1(C)[C@H]1CC[C@@H]2O1 | 96% (active) | 98% (active) | 93.2% (active) | 94% (active) | 99% (active) | 94.2% (active) | 97% (active) | 97% (active) | 93.3% (active) | 78% (active) | 98% (active) | 91.8% (active) | 70% (active) | 99% (active) | 92.8% (active) | 96% (active) | 98% (active) | 92.5% (active) |
| COc1ccc2c(c1)C(=O)C(Br)CC2 (centres undefined) | 16% | 98% (active) | 25.4% | 12% | 99% (active) | 66.6% | 2% | 55% | 71.2% (active) | 26% | 92% (active) | 32% | 32% | 99% (active) | 70% | 13% | 99% (active) | 65.8% |
| COC(=O)/C=C1/Nc2ccc(Cl)cc2C(=O)NC1=O | 44% | 56% | 39.3% | 36% | 45% | 27.2% | 36% | 54% | 58.9% | 23% | 42% | 28.9% | 41% | 80% (active) | 30.8% | 40% | 52% | 33.5% |
| COC/C=N/Nc1ccc([N+](=O)[O-])cc1 | 90% (active) | 98% (active) | 98.6% (active) | 45% | 98% (active) | 98.3% (active) | 90% (active) | 98% (active) | 98% (active) | 46% | 98% (active) | 98.5% (active) | 94% (active) | 98% (active) | 99% (active) | 90% (active) | 98% (active) | 98.5% (active) |
| O=c1c(S(=O)(=O)Oc2ccccc2)coc2cc(F)ccc12 | 99% (active) | 100% (active) | 81.7% (active) | 99% (active) | 100% (active) | 86.7% (active) | 99% (active) | 100% (active) | 90.2% (active) | 99% (active) | 100% (active) | 91.5% (active) | 99% (active) | 100% (active) | 91% (active) | 99% (active) | 100% (active) | 93.1% (active) |
| C=C1C(=O)OC2C/C(C)=C/CC/C(C)=C/CCC3(COC(C)=O)OC3CC12 (centres undefined) | 4% | 98% (active) | 92.7% (active) | 14% | 98% (active) | 94.2% (active) | 10% | 97% (active) | 94.2% (active) | 1% | 95% (active) | 92.5% (active) | 11% | 97% (active) | 93.2% (active) | 37% | 98% (active) | 92.8% (active) |
| CCN(CC)CCNc1ccc2nnn3c4ccc([N+](=O)[O-])cc4c(=O)c1c23 | 16% | 35% | 66.5% | 1% | 12% | 26% | 5% | 15% | 66% | 24% | 27% | 36.2% | 9% | 35% | 37.9% | 11% | 30% | 76% (active) |

From PubChem BioAssay (NCI)
